Values joined by “and” are separate entries in the source; they are usually repeats but may differ in a detail not shown here. Identical values can stand only once. In all, about 300,000 compounds went through this assay and about 5,400 (1.8%) were called active. Where a call stands in place of a potency, no number is given. Not shown: some 28% with an inconclusive outcome. Calls come from the whole dose curve; tested in HEK293 cells. For the sample, actives were picked, then their nearest neighbours and some compounds at random. A structure can be active in one record and inactive in another.
Test: qHTS for inhibitors of binding or entry into cells for Marburg Virus
Settings: Marburg virus pseudotyped entry inhibition, cell reporter; series mostly up to 37.8 µM
Potency is the fitted concentration of half-maximal effect.

| Structure (SMILES) | Potency |
| --- | --- |
| CS(=O)(=O)c1ccc(Cl)c(NC(=O)COC(=O)c2cccc(S(=O)(=O)N3CCCC3)c2)c1 | inactive |
| c1ccc(Nc2nc(N3CCOCC3)c3ccccc3n2)cc1 | 12.6 µM (active) |
| COCCOC(=O)C1=C(C)NC(=O)NC1c1cc2c(cc1Br)OCO2 (configuration not stated) | inactive |
| CN(Cc1ccccc1)C(=O)C(=O)c1cn(CC(=O)N2CCCC2)c2ccccc12 | inactive |
| COc1ccc2[nH]c3nc(SCC(=O)NC4CC4)nnc3c2c1 | inactive |
| CCN(c1ccccc1)S(=O)(=O)c1cc(C(=O)NCc2ccccn2)ccc1C | inactive |
| CCOC(=O)c1sc2nc(CSCC(=O)OCc3ccc(C(=O)OC)o3)[nH]c(=O)c2c1C | inactive |
| CC1CCN(C(=O)c2ccc3c(=O)n4c(nc3c2)CCCCC4)CC1 | inactive |
| CCOC(=O)c1ccc(NC(=O)CNC(=O)c2ccco2)cc1 | inactive |
| Cc1c(CCO)c(=O)[nH]n1C(=O)c1c(F)cccc1F | 2.06 µM (active) |
| COc1ccc2nc(/N=C(\N)NC(=O)Nc3ccccc3)nc(C)c2c1 | inactive |
| Cn1c(=O)c2c(O)c(C=NCC3CCCCC3)c(=O)n(C)c2n(C)c1=O | inactive |
| COc1ccccc1N(CC(=O)Nc1c(C)n(C)n(-c2ccccc2)c1=O)S(=O)(=O)c1ccccc1 | inactive |
| COc1ccc2c(c1O)-c1cccc3c1[C@@H](C2)N(C)CC3 | 1 µM (active) |
| O=C(C1C=CC(C(=O)N2CCOCC2)S1)N1CCOCC1 (configuration not stated) | inactive |
| CCCCc1nc2cc(C(=O)N3CCCCC3CCO)ccc2o1 (configuration not stated) | inactive |
| O=C(Nc1ccc(Cl)cn1)[C@H]1CCCN1S(=O)(=O)c1ccccc1 | inactive |
| COc1cccc2cc(C(=O)NCc3ccc(C)cc3)c(=N)oc12 | inactive |
| Cn1c2ccccc2c2c(C(=O)N3CCN(c4ccc(F)cc4)CC3)cn(C3CCCC3)c(=O)c21 | inactive and 17.8 µM (active) |
| CC(=O)c1c(O)c(C)c(O)c(Cc2c(O)c3c(c(C(=O)/C=C/c4ccccc4)c2O)OC(C)(C)C=C3)c1O | inactive and 3.16 µM (active) |
| COc1ccc(OCC(=O)NCCS(=O)(=O)N2CCN(c3ccc(F)cc3)CC2)cc1 | inactive |
| COC(=O)c1ccc(CSc2nc3ccccc3c(=O)n2-c2cccc(OC)c2)o1 | inactive |
| CC1(C)Cc2c(cnn2-c2cccc(F)c2)C(NC(=O)c2cc[n+]([O-])cc2)C1 (configuration not stated) | inactive |
| Cc1cc(N2CCN(c3ccccc3)CC2)nc(N2CCOCC2)n1 | inactive |
| C/C(CC(=O)Nc1ccc(C)cc1C)=N\NC(=O)C(C)C | inactive |
| COc1cccc(N(C(=O)CNC(=O)c2ccco2)C(C(=O)NC2CCCCC2)c2cccnc2)c1 (configuration not stated) | inactive |

| Structure (SMILES) | Potency |
| --- | --- |
| COc1ccc(CNC(=O)C2CCN(C(=O)c3ccco3)CC2)cc1 | inactive |
| O=C(Nc1c2c(nc3ccccc13)CCCC2)c1ccccc1Br | inactive |
| COCCOC(=O)C1=C(C)NC(=O)CC1c1cc2c(cc1Br)OCO2 (configuration not stated) | inactive |
| c1ccc(CCc2ccccn2)cc1 | inactive |
| NC(=O)Cn1cc(/C=N\NS(=O)(=O)c2ccccc2)c2ccccc21 | inactive |
| O=[N+]([O-])c1ccccc1OCCCCN1CCCCC1 | inactive |
| CCOc1ccccc1Nc1nnc(SCC(=O)NCC2CCCO2)s1 (configuration not stated) | inactive |
| CC(=O)c1ccc(S(=O)(=O)N(C)CCCC(=O)N(C)Cc2ccccc2F)cc1 | inactive |
| COc1ccc(Cc2nc3ccc(C(=O)NCC4CCOCC4)cc3o2)cc1OC | inactive |
| COc1ccc(Oc2c(Cl)cnn(-c3ccccc3)c2=O)cc1 | 10 µM (active) |
| CCC(=O)N(Cc1cc2cc(OC)ccc2[nH]c1=O)c1ccccc1C | inactive |
| O=C(NCCN1CCOC1=O)C1CCC(=O)N(CCc2ccc(Cl)cc2)C1 (configuration not stated) | inactive |
| C/C(=N\Nc1ccccc1)c1cccs1 | inactive |
| CCOc1cc(N2CCOCC2)c(OCC)cc1NC(=O)COC(=O)[C@H](Cc1c[nH]c2ccccc12)NC(C)=O | inactive |
| COc1cc(SC)ccc1C(=O)Nc1cc(C)ccn1 | 14.6 µM (active) |
| O=C1CCCCC(=O)c2ccccc2N1 | inactive |
| COc1ccc(Cl)cc1NS(=O)(=O)c1cccc(C(=O)NC2CCC(O)CC2)c1 (configuration not stated) | inactive |
| CCc1c(C)sc(NC(=O)/C=C/c2ccc3c(c2)OCO3)c1C(=O)OC | inactive |
| O=C(COc1ccc([N+](=O)[O-])cc1Cl)Nc1ccc2[nH]c(=O)[nH]c2c1 | inactive |
| CC(C)(C)CC(C)(C)NCC(O)COCCOc1ccc(Br)cc1 (configuration not stated) | 4.61 µM (active) |
| Cc1ccc(S(=O)(=O)NCC(=O)NNC(=O)c2ccc(Br)cc2)cc1C | inactive |
| COc1ccc(NC(=O)NC(C)c2c(-n3cccc3)sc(C)c2C)cc1OC (configuration not stated) | inactive |
| Cc1ccc(NC(=O)CSCC(=O)Nc2sccc2C#N)cc1 | inactive |
| O=C(/C=C/c1ccccc1)c1ccccc1O | inactive |
| COC(=O)NC1(C(F)(F)F)NC(=O)N(C2CCCCC2)C1=O (configuration not stated) | inactive |
| Cc1cccc(-n2c(SCC(N)=O)nc3c(c2=O)C2(CCCCC2)Cc2ccccc2-3)c1 | 4.47 µM (active) |
